Laboratory results: PubChem BioAssay (NCATS)
For some assays here: Results with a measured potency or affinity are listed apart. Activity calls are given as the source filed them. No rule for the calls is given here.

Test: qHTS profiling of the MIPE4 collection as inhibitors of Plasmodium falciparum (DD2) proliferation (Rep 2) (AID 743346)
Details: P. falciparum Dd2 in erythrocytes, SYBR Green DNA, 72 h; at 28.5 µM unless noted
How it was run: (§1)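 Erythrocytes infected with P. falciparum (0.3% parasitemia, 2.5% hematocrit) incubated with compounds 72 h at 37 C, 5% CO2. Lysis with saponin/Triton buffer containing SYBR Green I, overnight at room temperature in the dark; DNA fluorescence (485/535 nm) normalised to 0.29 uM artemisinin and DMSO.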
For efficacy in this document: 0% is about no effect.

Structure (SMILES)	parasite growth, % of control (lower = inhibition)
Fc1ccc(C(OCCN2CCN(CCCc3ccccc3)CC2)c2ccc(F)cc2)cc1	10.9%
C=C(C)[C@H]1Cc2c(ccc3c2O[C@@H]2COc4cc(OC)c(OC)cc4[C@@H]2C3=O)O1	35.5%
CC(O)(CS(=O)(=O)c1ccc(F)cc1)C(=O)Nc1ccc(C#N)c(C(F)(F)F)c1 (centres undefined)	64.8%
Cc1sc2c(c1C)C(c1ccc(Cl)cc1)=N[C@@H](CC(=O)OC(C)(C)C)c1nnc(C)n1-2	29.2%
O=C(O)C(=O)c1cn(Cc2ccccc2)c2ccc(-c3ccc(OC(F)(F)F)cc3)cc12	77.4%
O=c1[nH]c2ccccc2n1CCCN1CCC(n2c(=O)[nH]c3cc(Cl)ccc32)CC1	31.2%
COC1(CS(=O)c2ccccc2)CCN(CCc2c[nH]c3ccc(F)cc23)CC1 (centres undefined)	66.8%
Cc1cc(SCc2sc(-c3ccc(C(F)(F)F)c(F)c3)nc2C)ccc1OCC(=O)O	50.9%
Oc1cc(Cl)ccc1Oc1ccc(Cl)cc1Cl	20.6%
CNC(=O)c1ccc(N2C(=S)N(c3ccc(C#N)c(C(F)(F)F)c3)C(=O)C23CCC3)cc1F	45.4%
C[C@@H]1[C@@H](C(=O)C[C@H]2O[C@@H]3O[C@]4(C)CC[C@@H]5[C@H](C)CC[C@@H]([C@H]2C)[C@@]35OO4)O[C@@H]2O[C@]3(C)CC[C@H]4[C@H](C)CC[C@@H]1[C@@]24OO3	8.22%
COc1ccc(C(=O)c2c(C)n(CCN3CCOCC3)c3ccccc23)cc1	66.9%
CS(=O)c1ccc(-c2nc(-c3ccc(F)cc3)c(-c3ccncc3)[nH]2)cc1 (centres undefined)	30.3% [at 57.5 µM]
C[C@@H]1[C@@H](CC(C[C@H]2O[C@@H]3O[C@]4(C)CC[C@@H]5[C@H](C)CC[C@@H]([C@H]2C)[C@@]35OO4)C[S+](=O)([O-])c2ccc(COC(=O)N(C)C)cc2)O[C@@H]2O[C@]3(C)CC[C@H]4[C@H](C)CC[C@@H]1[C@@]24OO3 (some centres undefined)	23.2%
CC1=C2C[C@@H]3[C@@H](CC=C4C[C@@H](O)CC[C@@]43C)[C@@H]2CC[C@]12O[C@H]1C[C@H](C)CN[C@H]1[C@H]2C	33.5%
CNC(=O)N1N=C(c2ccc(N)cc2)c2cc3c(cc2CC1C)OCO3 (centres undefined)	67.9%
Cn1c(CCCC(=O)O)nc2cc(N(CCCl)CCCl)ccc21	85.2%
CN(C)CCN(C)CCc1ccc(Cl)c(Cl)c1	18.2%

Test: qHTS profiling of the MIPE4 collection as inhibitors of Plasmodium falciparum (HB3) proliferation (AID 743347);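 also: plate controls were DMSO vehicle wells for no effect and artemisinin wells for full effect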
Details: P. falciparum HB3 in erythrocytes, SYBR Green DNA, 72 h; at 28.5 µM unless noted
How it was run: as §1

Structure (SMILES)	growth, % of control [%]
Fc1ccc(C(OCCN2CCN(CCCc3ccccc3)CC2)c2ccc(F)cc2)cc1	86.1
C=C(C)[C@H]1Cc2c(ccc3c2O[C@@H]2COc4cc(OC)c(OC)cc4[C@@H]2C3=O)O1	90.3
CC(O)(CS(=O)(=O)c1ccc(F)cc1)C(=O)Nc1ccc(C#N)c(C(F)(F)F)c1 (centres undefined)	81.9
Cc1sc2c(c1C)C(c1ccc(Cl)cc1)=N[C@@H](CC(=O)OC(C)(C)C)c1nnc(C)n1-2	12.7
O=C(O)C(=O)c1cn(Cc2ccccc2)c2ccc(-c3ccc(OC(F)(F)F)cc3)cc12	506
O=c1[nH]c2ccccc2n1CCCN1CCC(n2c(=O)[nH]c3cc(Cl)ccc32)CC1	14
COC1(CS(=O)c2ccccc2)CCN(CCc2c[nH]c3ccc(F)cc23)CC1 (centres undefined)	35.7
Cc1cc(SCc2sc(-c3ccc(C(F)(F)F)c(F)c3)nc2C)ccc1OCC(=O)O	87.4
COc1cc([C@@H]2c3cc4c(cc3[C@H](O)[C@H]3COC(=O)[C@H]23)OCO4)cc(OC)c1OC	6.71
Oc1cc(Cl)ccc1Oc1ccc(Cl)cc1Cl	5.41
CNC(=O)c1ccc(N2C(=S)N(c3ccc(C#N)c(C(F)(F)F)c3)C(=O)C23CCC3)cc1F	69.7
C[C@@H]1[C@@H](C(=O)C[C@H]2O[C@@H]3O[C@]4(C)CC[C@@H]5[C@H](C)CC[C@@H]([C@H]2C)[C@@]35OO4)O[C@@H]2O[C@]3(C)CC[C@H]4[C@H](C)CC[C@@H]1[C@@]24OO3	29.5
COc1ccc(C(=O)c2c(C)n(CCN3CCOCC3)c3ccccc23)cc1	93.4
C[C@@H]1[C@@H](CC(C[C@H]2O[C@@H]3O[C@]4(C)CC[C@@H]5[C@H](C)CC[C@@H]([C@H]2C)[C@@]35OO4)C[S+](=O)([O-])c2ccc(COC(=O)N(C)C)cc2)O[C@@H]2O[C@]3(C)CC[C@H]4[C@H](C)CC[C@@H]1[C@@]24OO3 (some centres undefined)	20.9
CC1=C2C[C@@H]3[C@@H](CC=C4C[C@@H](O)CC[C@@]43C)[C@@H]2CC[C@]12O[C@H]1C[C@H](C)CN[C@H]1[C@H]2C	71.2
CNC(=O)N1N=C(c2ccc(N)cc2)c2cc3c(cc2CC1C)OCO3 (centres undefined)	248
Cn1c(CCCC(=O)O)nc2cc(N(CCCl)CCCl)ccc21	104
CN(C)CCN(C)CCc1ccc(Cl)c(Cl)c1	72.7

Test: not given
Details: Ebola virus entry assay, green fluorescence channel

Structure (SMILES)	efficacy
Fc1ccc(C(OCCN2CCN(CCCc3ccccc3)CC2)c2ccc(F)cc2)cc1	-187% (inactive)
C=C(C)[C@H]1Cc2c(ccc3c2O[C@@H]2COc4cc(OC)c(OC)cc4[C@@H]2C3=O)O1	120% (inactive)
COC(=O)Nc1nc2ccc(C(=O)C3CC3)cc2[nH]1	69.7% (inactive)
COc1cc2c(N3CCN(C(=O)Nc4ccc(OC(C)C)cc4)CC3)ncnc2cc1OCCCN1CCCCC1	52% (inactive)
CN1CC[C@H](c2c(O)cc(O)c3c(=O)cc(-c4ccccc4Cl)oc23)[C@H](O)C1	58.1% (inactive)
C#CCOC(C(=O)OCCN(C)C)(c1ccccc1)c1ccccc1	46% (inactive)
Oc1ccc(Cl)cc1Cc1ccccc1	-105% (inactive)
O=c1c(O)c(-c2ccc(O)c(O)c2)oc2cc(O)cc(O)c12	-18.8% (inactive)
C[C@H]1O[C@@H](O[C@H]2[C@@H](O)C[C@H](O[C@H]3[C@@H](O)C[C@H](O[C@H]4CC[C@@]5(C)[C@H](CC[C@@H]6[C@@H]5CC[C@]5(C)[C@@H](C7=CC(=O)OC7)CC[C@]65O)C4)O[C@@H]3C)O[C@@H]2C)C[C@H](O)[C@@H]1O	-46.6% (inactive)
NC(=Nc1ccccc1)Nc1ccccc1	-28.5% (inactive)
COC(=O)Nc1nc2ccc(C(=O)c3cccs3)cc2[nH]1	64.8% (inactive)
O=c1[nH]c2ccccc2n1CCCN1CCC(n2c(=O)[nH]c3cc(Cl)ccc32)CC1	125% (inactive)
COc1cc([C@@H]2c3cc4c(cc3[C@H](O)[C@H]3COC(=O)[C@H]23)OCO4)cc(OC)c1OC	25.2% (inactive)
O=C1NCN(c2ccccc2)C12CCN(CC1COc3ccccc3O1)CC2 (centres undefined)	-42.1% (inactive)
CN1C(=S)CN=C(c2ccccc2)c2cc(Cl)ccc21	37% (inactive)
Oc1cc(Cl)ccc1Oc1ccc(Cl)cc1Cl	-133% (inactive)
CCC1(C2=NCCN2)Cc2ccccc2O1 (centres undefined)	28% (inactive)
Clc1ccc(COC(Cn2ccnc2)c2ccc(Cl)cc2Cl)cc1 (centres undefined)	-214% (inactive)
COc1ccc(C(=O)c2c(C)n(CCN3CCOCC3)c3ccccc23)cc1	-40.9% (inactive)
COc1cccc2c1C(=O)c1c(O)c3c(c(O)c1C2=O)C[C@@](O)(C(=O)CO)C[C@@H]3O[C@H]1C[C@H](N)[C@H](O)[C@H](C)O1	89.6% (inactive)
c1ccc2c(c1)Nc1ccccc1S2	4% (inactive)
O=c1oc2ccccc2c(O)c1C(CC(O)c1ccc(-c2ccc(Br)cc2)cc1)c1ccccc1 (centres undefined)	92.1% (inactive)
CC(C)(C)CC(C)(C)c1ccc(O)cc1	-38.7% (inactive)
